# In all, about 2,300 compounds went through this assay and about 1,400 (61%) were called active. Another 7% or so got no clear call; they are omitted. No rule for the calls is given here. The set was probably picked from earlier hits. The list is a sample of the results. Measured potencies and affinities stand elsewhere.
# Target: FAD-linked sulfhydryl oxidase ALR (Homo sapiens) (UniProt P55789)
# Experiment: ALR-catalysed DTT oxidation blockers – biochemical, H2O2 detection, luminescence, cherry-pick, dose response (AID 493248)
# Conditions: purified ALR, H2O2 HRP-luminol luminescence; at 10 µM (top of the series)
# Chain of FAD-linked sulfhydryl oxidase ALR (Homo sapiens) (P55789 whole entry, looked up): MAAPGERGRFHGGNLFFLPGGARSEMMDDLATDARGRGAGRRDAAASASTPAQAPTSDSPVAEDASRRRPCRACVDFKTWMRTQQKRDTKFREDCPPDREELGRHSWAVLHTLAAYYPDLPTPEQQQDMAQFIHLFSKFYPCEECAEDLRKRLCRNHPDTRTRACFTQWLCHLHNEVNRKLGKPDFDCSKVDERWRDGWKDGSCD
row,SMILES,"activity change, negative = inhibition"
1,COC(=O)c1[nH]c2cc(OC)ccc2c1N=CN(C)C,-64.5%
2,CCc1ccc(OC)c(-c2csc(N)n2)c1,3.63%
3,O=c1oc(-c2ccc(F)cc2)nc2ccsc12,-52.7%
4,O=C(Nc1ccccc1N1CCCCC1)c1cnccn1,-36.5%
5,Cc1ccc(C(=O)C2CCN(CC(=O)Nc3ccc(N(C)C)cc3)CC2)cc1,-106%
6,C=CCn1c(-c2cc(OC)cc(OC)c2)n[nH]c1=S,-54.8%
7,C=CCn1c(-c2ccc(N)cc2)nc2ccccc21,-33.2%
8,Cc1nnc(N2CCN(Cc3ccccc3)CC2)[nH]c1=O,42.6%
9,CCN(C(=O)CN1CCN(c2cccc(Cl)c2)CC1)c1c(N)n(Cc2ccccc2)c(=O)[nH]c1=O,-43.8%
10,CCn1c(=O)c2c3c(sc2n2c(=S)[nH]nc12)CCC3,-18.2%
11,COc1cccc(/C=N/NC(=O)CNC(=O)c2ccncc2)c1O,-31.5%
12,COc1cc(/C=N\NC(=O)c2ccc(-c3ccccc3)cc2)cc(OC)c1O,-59.8%
13,COc1cc2c(ccc3cc(OC)c(OC)c(O)c32)cc1O,-112%
14,Cc1nc2ccc(-c3ccccc3)cc2o1,-7.02%
15,c1c2c(cc3sc(N4CCCCC4)nc13)OCO2,-5.07%
16,O=C(O)c1[nH]c2ccccc2c1NS(=O)(=O)Cc1ccccc1,-42.2%
17,C[C@H](NC(=O)c1cc2c(cn1)[nH]c1ccccc12)C(=O)O,-94.7%
18,CCCn1cnc2cc(NCc3cccc(OC)c3)ccc21,395%
19,Cn1cnc2cc(NCc3ccccc3O)ccc21,297%
20,Oc1ccc(-c2n[nH]c(=S)n2Cc2ccco2)cc1,-29.1%

row,SMILES,"activity change, negative = inhibition"
1,COc1ccc(C(=O)N/N=C(\Cc2ncc[nH]2)c2ccccc2)cc1,-40%
2,Cc1[nH]nc(-c2ccc(O)cc2O)c1Oc1ccccc1,-84.3%
3,COc1ccc(S(=O)(=O)n2nc(OC(=O)c3ccco3)cc2N)cc1,-55.8%
4,O=C1NN(c2ccccc2)C(=O)/C1=C\c1ccccc1,-5.6%
5,N/C(=N\N=C\c1ccc(O)cc1)c1nonc1N,-84.5%
6,Nc1cc(C(F)(F)F)ccc1C(=O)O,8.42%
7,COc1ccccc1N1CC(C(=O)Nc2nnc(SCc3cccnc3)s2)CC1=O (stereo not given),-17.9%
8,Cc1ccc(-c2nc3cc(N)ccc3o2)c(C)c1,19.5%
9,Cc1ccc(C)c(-c2nc3cc(N)ccc3o2)c1,-81.2%
10,COC(=O)c1ccc(-c2nc3cc(N)ccc3o2)cc1,72.5%
11,Nc1ccc2nc(-c3cccs3)[nH]c2c1,-80%
12,COc1ccc(-c2cc(C(F)F)n3ncc(C(=O)n4ccnc4C)c3n2)cc1,-48%
13,CCCN1CCC(=O)N([C@H](CSc2ccc(OC)cc2)CC(C)C)CC1,20.7%
14,O=C(O)CCn1c2c(c3ccccc31)CCCC2,5.37%
15,Cc1ccc(Nc2nnns2)cc1C,-6.48%
16,Cc1ccc(NCCC(=O)c2cccs2)cc1C,-51.1%
17,CN(C)c1ccc(CN(C(=O)c2cc3ccccc3oc2=O)C2CCS(=O)(=O)C2)cc1 (stereo not given),-17.6%
18,COc1ccc(NC2CCCN(C(=O)c3ccc(C)nc3)C2)cc1 (stereo not given),289%
19,S=c1[nH]nc(-c2ccncc2)n1Cc1ccco1,-47.7%
20,Cc1cccc(C(=O)N2CCCC(N3CCN(c4ccc(F)cc4)CC3)C2)n1 (stereo not given),-66.1%

# Source: PubChem BioAssay AID493248 (Broad Institute, 2011)
